# Experimental data taken from the supplement of paper PMC11417369.
# ± gives the standard deviation of the averaged measurements. Over roughly 25,000 sequences, “ln(normalized median fluorescence intensity)” has its median near 8.9; the highest 2% begin near 10. The entries come from a sample that favours the highest values as a whole.
# System: PfAP2-LT AP2 domain (GST-tagged)
# Test: gcPBM binding intensity (ln(normalized median fluorescence intensity)); higher = stronger DNA binding
# Outline: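 Each value is the highest Masliner-normalised natural-log median intensity across replicate spots of either orientation of a probe. The probes were primer-extended double-stranded 36-bp intergenic genomic sequences on an Agilent 4 × 180k array, alongside negative controls, exposed for 1 h to GST-tagged P. falciparum DNA-binding domains expressed in E. coli. Bound protein was picked up with Alexa488 anti-GST antibody and scanned at 488 nm.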
row,Sequence,gcPBM binding intensity (ln)
1,TAAATTATAATAAATACACACAAATTATAATTCTAT [CACACA_site3942],8.79 ± 0.37
2,AATTTTCTACAAATGTGTACTAAATAAAATATTACT [XGTACX_site7175],8.63 ± 0.39
3,TATACGCATATATACACACACATATATATATATATA [CACACA_site3416],10.1 ± 0.11
4,TAAACATACAGATACACACACACACCCACAGAGACA [CACACA_site4429],10.15 ± 0.028
5,ATTATATAAGTACACAAACAAGTATGAGATTCAAAA [GTGCAC_negctrl_site119],8.88 ± 0.5
6,AAAAAAAGAAAAAAAACACACACAAATATAAATAAA [CACACA_site8309],9.46 ± 0.39
7,GATAATTATGGACACACACACACACCCACAACTAAA [CACACA_site8824],10.2 ± 0.35
8,AGATAGATACATACACGTACATATATATATACACAT [XGTACX_site4755],9.18 ± 0.35
9,ATAATACATACATACATACACACATATATATATATT [CACACA_site3576],9.29 ± 0.38
10,GGGAGGATATTACACAGTACCCAGGAAATCTACGGA [XGTACX_site4874],8.81 ± 0.5
11,TAATTATGTACTATTATACACACGTTTAATTGTAAA [CACACA_site206],8.74 ± 0.42
12,TAGTGTGCCAAATTAGCACACACATATATACATGAA [CACACA_site8910],9.6 ± 0.36
13,ATTTTTTTTTTTACAGTGGAACCATATTTGCTCATT [CACACA_negctrl_site940],8.82 ± 0.51
14,CGCACTAAAAAACACACACACACACCCATATATATA [CACACA_site4152],10.2 ± 0.29
15,CAATCAACAAAACATACACACACATATATATATATA [CACACA_site8979],10 ± 0.33
16,TAATAATACCCAAGCACACACACACCCATATATATA [CACACA_site4831],10.1 ± 0.33
17,TACATATATAAAAAAACACACACATATATATATATA [CACACA_site8315],9.665 ± 0.021
18,ACTCTCTTATATTAAACACACATATATATATGTATA [CACACA_site2703],8.99 ± 0.42
19,CACATACAGACATACACACACATATATATTAATATA [CACACA_site546],9.56 ± 0.41
20,AAAAAAAAAAAACATACACACATACATACATATATA [CACACA_site8222],9.26 ± 0.35
21,AAGACTGCACTTTAAGCACACAAATATATTTTTTTT [CACACA_site8337],8.86 ± 0.38
22,AAAATACACGCATACACACACACACCCACCCATATA [CACACA_site639],10.4 ± 0.14
23,TACAGATACGGACACACACACACACCCAGACAAAAA [CACACA_site4432],10.2 ± 0.46
24,TATAAAAATTAATATTGTACGTTTTATGAAAATAAA [XGTACX_site8237],8.21 ± 0.47
25,CACACCACCAACAAAAGTACATACATATATATATAT [XGTACX_site5781],9.65 ± 0.14

row,Sequence,gcPBM binding intensity (ln)
1,CACGCGCACGAACACACACACACACGCATATAAATA [CACACA_site7103],9.86 ± 0.33
2,TAATACTTAATGAACACATGCACATATACATAGTAT [TGCATGCA_site496],8.82 ± 0.47
3,AAAACAAATAGACACGCACACAAAAAAAAAAAAAAA [CACACA_site801],9.38 ± 0.6
4,GTATATATATACCATTGTACTTTCGTAAAAATATTT [XGTACX_site4846],8.8 ± 0.4
5,CATAAAATATAAAACACACACACATATATATATATA [CACACA_site223],10.1 ± 0.28
6,AATAATAGAAGCACCCACCCACCACCACCCACACAT [CACACA_negctrl_site1033],10.46 ± 0.028
7,TTTGCCCAAAAAGGTACACACCACAATGTACATAAA [CACACA_site4599],8.85 ± 0.49
8,TATAAAAAAATATATATATATATATATATATAAATA [TGCATGCA_negctrl_site22],9.09 ± 0.37
9,TAAAATATATATATGTGTACATAACATATAATTTTT [XGTACX_site1725],8.6 ± 0.46
10,AAATAAATGAAACACACACACACAAAAAAAAAAAAC [CACACA_site2625],10.2 ± 0.28
11,CAAAATAATATATATACACACACACCGATATATATA [CACACA_site8082],9.81 ± 0.18
12,TATATTAAGAAACACACACACATATATATATATATA [CACACA_site1609],9.82 ± 0.23
13,AAAGATAAAAAAAGTACACACACACCGATATATATA [CACACA_site9006],10 ± 0.14
14,AAGAATACACCACGCACACACACTTGAGAAAAAATA [CACACA_site3828],9.96 ± 0.47
15,TATAGATACCTATACACACACACACGGACATATATA [CACACA_site7585],10 ± 0.25
16,TTCTTTTTAAATTACACACACATATATATATGTATA [CACACA_site3515],9.32 ± 0.41
17,TAAAAAAAAAAAAAAACACACATATAAATATATATA [CACACA_site1243],8.56 ± 0.52
18,CATTTTTCTATATGTGCATGTAAGATAAGAATAATT [TGCATGCA_site107],8.48 ± 0.3
19,CACATACACCCATACACACACATATATATTAAGATA [CACACA_site4459],9.57 ± 0.38
20,AAAAAAAAAACATACACACATACATACATATATATT [CACACA_site949],9.28 ± 0.27
21,CATAAAAATATTAATAAACACACAATCAGATATTGA [CACACA_site9032],8.87 ± 0.45
22,ATATATCAAAATAATTGTACAAATTTTATATAATTT [XGTACX_site7249],8.53 ± 0.47
23,CAAATACACGGACACACACACACAAAAAAAAAAAAA [CACACA_site6385],10 ± 0.71
24,GATAAATTAAAACACACACACATATATATATATATA [CACACA_site3962],9.99 ± 0.042
